Compounds without any hit were thinned out: in the full panel of roughly 79,000, 15% have a hit. Unmarked numbers belong to inactive results. Active and inactive are the calls of the source. No stated cut-off is given here; in the data, active means growth inhibition above about 70%; inactive means the rest.
Experiment: NCI Yeast Anticancer Drug Screen. Data for the wt1 strain (AID 149);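 further: 0% = growth of vehicle-treated wt1 cultures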
Details: S. cerevisiae wt1 strain (SPY 50644) growth inhibition, hits give high values
Protocol: Growth inhibition of yeast strains with defined genetic alterations is measured as a screen for potential anti-cancer activity. Selected strains with alterations in DNA damage repair or cell cycle control were exposed to compounds and growth inhibition was measured relative to vehicle treated controls. The strain used in this assay is wt1

Row | Compound | growth inhibition (at 1.2 µM) | growth inhibition (at 3.7 µM) | growth inhibition (at 11.0 µM) | growth inhibition (at 33.0 µM) | growth inhibition (at 100.0 µM)
1 | CN(C)Cc1cc(N=Nc2ccc(Cl)cc2)cc(CN(C)C)c1O | 5% | 4% | 8% | 12% | 63%
2 | S=C(N/N=C/c1ccccn1)Nc1ccc(Cl)cc1 | -7% | -5% | -5% | 8% | 42%
3 | CCCCCCCCCCNC(=O)OCC | -3% | -5% | -4% | 4% | 98% (active)
4 | C=C1CC(Cn2cc(Br)c(=O)[nH]c2=O)(c2ccc(-c3ccccc3)cc2)OC1=O (stereo not given) | 1% | 6% | 15% | 26% | 83% (active)
5 | CCN(CC)CCC(=O)c1ccc(Oc2ccc(F)cc2)cc1 | -11% | 23% | 21% | -5% | 80% (active)
6 | [N-]=N[N+]#I1OC(C(F)(F)F)(C(F)(F)F)c2ccccc21 | 17% | 84% (active) | 99% (active) | 99% (active) | 99% (active)
7 | COc1cc(C2SCC(=O)N2c2ccc(-c3ccc(-n4c(-c5ccccc5)nc5ccccc5c4=O)cc3)cc2)cc(OC)c1OC (stereo not given) | 0% | 0% | 0% | -2% | -8%
8 | Cc1ccc(S(=O)(=O)NNC(=S)Nc2cccc3ccccc23)cc1 | -3% | -2% | -1% | 1% | 2%
